Compound activity from PubChem BioAssay.
Shown are actives, neighbours in structure and some others; about 2.5% of the full set was active somewhere.
ASK1 primary: inhibitors of human ASK1 kinase; Q99683; AlphaScreen MKK6 phosphorylation by ASK1, luminescence; inhibition, % at 7.44 µM; actives 0.99% (n = 22,000); AID 1159602; in the data active = inhibition above about 35%
ULK1 inh: inhibitors of human ULK1 kinase | O75385 | AlphaScreen Atg13 phosphorylation by ULK1, luminescence | inhibition, % at 5.96 µM | actives 1.9% (n = 30,000); in the data active = inhibition above about 43%
Large screens that a line does not name were inactive.

CN(C)[C@@H]1C(=O)C(C(N)=O)=C(O)[C@@]2(O)C(=O)C3=C(O)c4c(O)cccc4[C@@](C)(O)[C@H]3[C@H](O)[C@@H]12	ULK1 inh 50.8 (no result: ASK1 primary)
FC(F)(F)c1cccc(C2CNCCO2)c1 (stereo not given)	none (no result: ASK1 primary)
COc1ccc(Oc2ncc(F)c(-c3cc(N4CCOCC4)cc(C(F)(F)F)c3)n2)cc1 (tested in a mixture with another compound)	none
CC12CCC(=O)C=C1CCC1C2CCC2(C)C(C(=O)O)CCC12 (stereo not given)	none (no result: ASK1 primary)
O=C(Nc1cccc(Cl)c1N1CCNCC1)c1ccc(Br)o1	none
CCC(Br)(CC)C(=O)NC(N)=O	ULK1 inh 81.8 (no result: ASK1 primary)
CN1C[C@H](C(=O)N[C@]2(C)O[C@@]3(O)C4CCCN4C(=O)[C@H](Cc4ccccc4)N3C2=O)C=C2c3cccc4[nH]cc(c34)C[C@H]21 (stereo not given in full)	none (no result: ASK1 primary)
CCCCCCCCCC(=O)OC1CCC2C3CCC4=CC(=O)CCC4C3CCC12C (stereo not given)	none (no result: ASK1 primary)
CNC(C)Cc1ccc(O)cc1 (stereo not given)	none (no result: ASK1 primary)
NCCC(O)C(=O)N[C@@H]1C[C@H](N)[C@@H](OC2O[C@H](CN)[C@@H](O)[C@H](O)[C@H]2N)[C@H](OC2O[C@H](CO)C(O)[C@H]2O)[C@H]1O (stereo not given in full)	none (no result: ASK1 primary)
CC[n+]1c(-c2ccccc2)c2cc(N)ccc2c2ccc(N)cc21	ULK1 inh 62.4 (no result: ASK1 primary)
Oc1cc(Cl)ccc1Oc1ccc(Cl)cc1Cl	ULK1 inh 44.2 (no result: ASK1 primary)
O=[N+]([O-])c1ccc(NCCCCNc2ccc([N+](=O)[O-])c3cccnc23)c2ncccc12	none (no result: ASK1 primary)
Cl/C=C/C[N+]12CN3CN(CN(C3)C1)C2	none (no result: ASK1 primary)
CC(C)C(=O)NC(Oc1ccccc1C(N)=O)C(Cl)(Cl)Cl (stereo not given)	none (no result: ASK1 primary)
Oc1ccc(Cl)cc1Cc1ccccc1	none (no result: ASK1 primary)
NCCc1cc(O)c(O)cc1O	ULK1 inh 90.9 (no result: ASK1 primary)
CCC(CO)NC(=O)[C@@H]1C=C2c3cccc4[nH]cc(c34)C[C@H]2N(C)C1 (stereo not given in full)	ULK1 inh 53.3 (no result: ASK1 primary)
